The text below walks through data of PubChem BioAssay (NCATS).

“And” between values parts separate entries of the source, which are not always exact repeats. Equal values may be shown once. Inconclusive results are not listed. The source made the active and inactive calls. The call rests on the fitted dose curve; in most records, active means well fitted cell-killing curve with a large enough effect in the repeat runs; inconclusive means weak or mixed curves; inactive means flat fitted curve, though single readings scatter.
On the % scale 0 is the no-effect control and ±100 the full control effect; potency means the concentration at half of the fitted maximal effect.

A short description of the assay: qHTS assay for small molecule agonists of the antioxidant response element (ARE) signaling pathway measured by Nrf2-dependant transcriptional activity - cell viability counter screen (AID 720653). To be noted: ARE-bla HepG2 viability, CellTiter-Glo ATP luminescence, 16 h; max response: hits give low values. The source says: National Center for Advancing Translational Sciences [NCATS] NIH Chemical Genomics Center [NCGC] U.S. Environmental Protection Agency [EPA] National Institutes of Environmental Health Sciences [NIEHS] National Toxicology Program [NTP] Assay Overview: Oxidative stress has been implicated in the pathogenesis of a variety of diseases ranging from cancer to neurodegeneration. The antioxidant response element (ARE) signaling pathway plays an important role in the amelioration of oxidative stress. The CellSensor ARE-bla HepG2 cell line (Invitrogen) can be used for analyzing the Nrf2/antioxidant response signaling pathway. Nrf2 (NF-E2-related factor 2) and Nrf1 are transcription factors that bind to AREs and activate these genes. The CellSensor ARE-bla HepG2 cell line contains a beta-lactamase reporter gene under control of the Antioxidant Response Element (ARE) stably integrated into HepG2 cells. The activation of the report gene under culture conditions can be detected by fluorescence intensity. The cytotoxicity of the compounds against the ARE-bla HepG2 cell line was quantified by measuring the intracellular ATP content.
Assay Protocol Summary: ARE-bla HepG2 cells were dispensed at 2,000 cells/5 ul/well in 1536-well black wall/clear bottom plates using a Multidrop Combi (ThermoFisher Scientific, Waltham, MA) dispenser. After the assay plates were incubated at 37C/5% CO2 for 5 hrs, 23 nL of compounds dissolved in DMSO, positive controls or DMSO only was transferred to the assay plate by a pintool work station (Kalypsys, San Diego, CA). The plates were incubated at 37C/5% CO2 for 16 hrs. After 1 uL of LiveBLAzer B/G FRET substrate was added using a Flying Reagent Dispenser (FRD) (Aurora Discovery, San Diego, CA), the assay plates were incubated at room temperature for 2 hrs. The fluorescence intensity was measured by an Envision (PerkinElmer, Shelton, CT) plate reader. Cell viability using CellTiter Glo viability assay (Promega, Madison, WI) was also measured by adding 4 ul/well of CellTiter-Glo reagent into the same assay plate using a FRD. After 30 min incubation at room temperature, the luminescence intensity in the plates was measured using a ViewLux (PerkinElmer) plate reader.
Background: qHTS replaces the single test concentration by a dilution series.
Regarding `O=Cc1ccccc1`, the max response was -5.51% (inactive).

`CCOP(=S)(OCC)SCSCC`: the max response is 6.11% (inactive).

As to `CCOc1cc(C=O)ccc1O`, the max response is -16.9% (inactive) and 0.643% (inactive).

As for `COC(=O)c1ccccc1C(=O)OC`, the max response was 8.24% (inactive) and 6.8% (inactive).

Consider `CC(C)OC(=O)Nc1ccccc1`, for which the max response is -3.27% (inactive).

On to `Cc1ccccc1O`, for which the max response was -2.37% (inactive) and 9.1% (inactive).

Regarding `C[C@]12CC[C@H]3[C@@H](CCC4=CC(=O)CC[C@@]43C)[C@@H]1CC[C@H]2O`, the max response is 1.08% (inactive).

On to `CC(C)COC(=O)c1ccccc1C(=O)OCC(C)C`, for which the max response was 7.97% (inactive).

With `C[C@@H]1Cc2c(Cl)cc(C(=O)N[C@@H](Cc3ccccc3)C(=O)O)c(O)c2C(=O)O1`, the max response was 9.38% (inactive).

As for `CCCCOP(=O)(O)OCCCC`, the max response is -8.15% (inactive).

In the case of `Oc1c(Cl)c(Cl)c(Cl)c(Cl)c1Cl`, the max response was -14.8% (inactive) and -25.3% (inactive).

As to `COC1=CC(=O)OC(CCc2ccc3c(c2)OCO3)C1` (stereo not drawn), the max response was -4.13% (inactive).

On to `Cc1ccc2cc3c(ccc4ccccc43)c3c2c1CC3`, for which the max response is -7.15% (inactive).

In the case of `CC(C)(c1ccc(OCC2CO2)cc1)c1ccc(OCC2CO2)cc1` (stereo not drawn), the max response is -3.1% (inactive).

`Nc1nc(N)c2nc(CNc3ccc(C(=O)NC(CCC(=O)O)C(=O)O)cc3)cnc2n1` (stereo not drawn): the Potency is 12.6 nM (active).

As for `CC(=O)/C=C/c1ccccc1`, the max response is -6.98% (inactive).

As to `c1ccc(Nc2ccc3ccccc3c2)cc1`, the max response was -8.38% (inactive) and -2.45% (inactive).

Consider `C[C@H]1O[C@H](OC2[C@@H](O)[C@@H](O)C(O)[C@H](O)[C@H]2O)[C@@H](N)C[C@@H]1N=C(N)C(=O)O` (stereo partly drawn), for which the max response was 3.51% (inactive).

As to `c1ccc2c(c1)-c1cccc3cccc-2c13`, the max response is -12% (inactive) and 0.837% (inactive).

For the compound `Oc1ccccc1Cl`, the max response was -1.76% (inactive).

For the compound `Cc1ccc(C)c2ccccc12`, the max response is -14.6% (inactive).

For `OCCN(CCO)CCO`, the max response is -4.95% (inactive).

`CCOC(=O)c1ccccc1N`: the max response is 3.82% (inactive).
